Screens: PubChem BioAssay, National Center for Advancing Translational Sciences (NCATS)
Shown are actives, neighbours in structure and some others; about 21% of the full set was active somewhere.
ClpP mod: qHTS Assay for Activators of ClpP. ATP-dependent Clp protease proteolytic subunit (Bacillus subtilis (strain 168)), P80244. purified B. subtilis ClpP, FRET peptide cleavage, 20 min. Potency, µM (doses to about 57.5 µM), without a hit: top-dose activity change, negative = active. 340,000 tested, 1.9% active. AID 651965, 2013; active means well fitted falling curve with a large enough effect; inconclusive means small, poorly fitted or top-dose-only effect; inactive means no such curve, though single readings can be large or run the other way; further: potency means the concentration at half of the fitted maximal effect; the source files actives as falling curves though it sought activators and does not explain the sign; nearly all actives have a fitted effect of over 65% in size
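FRET quenching reversal measured ClpP activation: 10 microg/mL B. subtilis ClpP at pH 8 with the FRET-FV decapeptide, read at 430 nm after 320 nm excitation. The 20-min minus 0-min signal was scaled between DMSO/no-enzyme wells and ADEP (5.8 microM final).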
D3 ag: agonists of human D3 dopamine receptor; D3R DiscoveRx beta-arrestin cells, luminescence, 90 min; max activation, %; 410,000 tested, 0.58% active; in the data active means max activation above about 30%; further: 0% is about no effect
Target sequence (P35462 whole entry, looked up): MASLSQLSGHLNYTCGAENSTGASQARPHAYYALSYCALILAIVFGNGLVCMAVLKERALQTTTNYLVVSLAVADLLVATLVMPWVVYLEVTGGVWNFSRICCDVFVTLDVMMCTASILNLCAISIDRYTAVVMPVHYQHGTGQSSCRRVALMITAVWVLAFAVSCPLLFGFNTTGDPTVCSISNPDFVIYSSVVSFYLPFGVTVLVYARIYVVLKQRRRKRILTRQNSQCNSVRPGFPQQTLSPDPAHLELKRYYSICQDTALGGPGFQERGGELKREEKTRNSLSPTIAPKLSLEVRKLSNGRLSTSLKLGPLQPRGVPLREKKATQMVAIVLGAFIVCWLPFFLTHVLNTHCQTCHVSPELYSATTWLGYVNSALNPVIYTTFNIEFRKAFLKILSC
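Agonist mode: compounds and dopamine controls were applied to plated cells for 90 min at 37 degrees C after an overnight attachment at 1500 cells/well. Luminescent read-out followed 30 - 60 minutes at room temperature with DiscoveRx detection reagent.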
DT40 TDP1 CPT: growth inhibition of DT40 Tdp1-/-;hTDP1 cells with camptothecin (screen for TDP1 inhibitors). chicken DT40 Tdp1-/-;hTDP1 cells + 20 nM CPT, ATP luminescence, 48 h. 420,000 tested, 12% active. Potency, µM (top dose mostly 46.2 µM), inactives show at the top dose activity change, negative = growth inhibition, usual class: inhibitors; further: potency means the concentration at half of the fitted maximal effect; on the % scale 0 is the no-effect control and ±100 the full control effect; nearly all actives have a fitted effect of over 55% in size
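Chicken DT40 Tdp1-/- cells complemented with human TDP1, 400 cells/well, exposed to compounds plus 20 nM camptothecin for at least 48 h at 37 C; viability read as ATP content by CellTiter-Glo luminescence.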
IL-1B inflam inh: inhibitors of inflammasome signaling (IL-1 beta secretion). THP-1 LPS/ATP IL-1B secretion, AlphaLISA, 16 h; hits give low values. 360,000 tested, 4.7% active. activity change, % at 57.5 µM; in the data active means activity change below about -50%; inconclusive means mostly about -30% to -49%; further: on the % scale 0 is the no-effect control and ±100 the full control effect
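THP-1 cells pretreated 1 hr with compounds (up to 57.5 uM final), then stimulated with LPS (250 ng/mL final) plus ATP (1.25 mM final); secreted IL-1B measured by AlphaLISA after 16 hr, decreased signal indicating inhibition.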
DT40 TDP1 no CPT: qHTS for Inhibitors of human tyrosyl-DNA phosphodiesterase 1 (TDP1): qHTS in cells in absence of CPT | 420,000 tested, 15% active | DT40 Tdp1-/- hTDP1 cells, no CPT, ATP luminescence, 48 h | Potency, µM (series often up to 46.2 µM), without a hit: top-dose activity change, negative = growth inhibition, usual class: inhibitors; further: potency means the concentration at half of the fitted maximal effect; on the % scale 0 is the no-effect control and ±100 the full control effect; nearly all actives have a fitted effect of over 55% in size
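A cellular qHTS used chicken DT40 cells lacking endogenous Tdp1 but carrying stably transfected human TDP1. Compounds were applied without camptothecin, and cell growth kinetics were judged by ATP-dependent luminescence after ≥48 hr.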
D3 antag: blocks the human D3 dopamine receptor | P35462 | D3R cells, DiscoveRx beta-arrestin luminescence, antagonist mode; hits give low values | max response, negative = inhibition, % | 360,000 tested, 2.5% active | AID 652054; in the data active means max response below about -50%; inconclusive means no clear call, values can overlap the other calls; further: on the % scale 0 is the no-effect control and ±100 the full control effect
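Cells expressing the human receptor were seeded at 1500 cells/well, incubated overnight at 37 degrees C in 5% CO2, then exposed to library compounds with dopamine controls for 90 minutes at 37 degrees C before luminescent detection.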
The depositor's hits bear a star; u = inconclusive; x = not tested or not shown; [ ] = remark or other dose. Unless noted, the call rests on the fitted dose curve; in most records, active means well fitted inhibition curve with a large enough effect; inconclusive means small, poorly fitted or top-dose-only effect; inactive means flat fitted curve, though single readings scatter.

SMILES	ClpP mod	D3 ag	DT40 TDP1 CPT	IL-1B inflam inh	DT40 TDP1 no CPT	D3 antag
Cc1cc(C)cc(NS(=O)(=O)c2ccc3[nH]cc(C(=O)NCc4ccco4)c(=O)c3c2)c1	u	12	12µM*	-56*	15µM*	u
Cc1ccc(-c2cn3c(n2)sc2cc(C(=O)NCCC4=CCCCC4)ccc23)c(C)c1	u	-8	16µM*	x	16µM*	x
CCc1c(C)nc2ncnn2c1NCc1cccs1	1%	14	u	-6	26µM*	16
CC1CC(C)(C)NC(=S)N1CCCC(=O)Nc1ccc(F)cc1 (stereo unspecified)	-2%	-23	-26%	-2	18µM*	-17
CCN(/N=C/C=C/c1ccccc1)c1cc(=O)n(C)c(=O)[nH]1	x	1	1.5µM*	-28	-62%	-24
O=C(c1ccncc1)N1CCC2(CC1)CCN(c1ccccn1)CC2	x	x	-21%	x	u	x
CCCCCCn1c(COc2ccccc2F)nnc1SCC(=O)N1c2ccccc2NC(=O)C1(C)C	0%	-22	23µM*	-57*	16µM*	-7
COc1ccc2c(Sc3ccccc3)c(C(=O)NCCCN3CCCCC3)[nH]c2c1	-7%	-1	u	x	18µM*	x
CCc1noc(C)c1C(=O)Nc1nc(-c2ccc(OC)c(OC)c2)cs1	-4%	19	u	u	u	28
COc1ccc2c(c1)NC(c1ccc(F)cc1)=NC(c1ccc(F)cc1)=N2	-1%	-18	u	x	u	x
c1ccc(-c2csc(N3CCOCC3)n2)cc1	1%	-6	-22%	-15	-7%	-6
CCCCCCN1C[C@@H](n2cc(C3CC3)nn2)[C@H](O)C[C@@H]1c1ccc(C)cc1	-2%	0	u	-21	u	-5
Cc1csc2nc(CSc3ccc(Cl)cc3)cn12	0%	1	u	-91*	23µM*	-27
O=C(c1ccc(N2CCC(NCCCn3ncc4ccccc43)CC2)cc1)N1CCc2ccccc2C1	x	x	6%[9.04 µM]	x	u	x
CN(CCn1ccnc1)Cc1cn(Cc2ccccc2)nc1-c1ccc2c(c1)OCO2	1%	2	u	-16	-12%	11
Cc1ccc(C(=O)Nc2ccc3c(c2)N(C)C(=O)c2ccccc2S3)cc1F	u	-15	1µM*	x	0.82µM*	x
CCOc1ccc(NC(=O)c2ccc(-c3ccccc3)s2)cc1	-4%	7	8%	x	1%	x
CC(C)=C1C2CCC1C1C(=O)N(NC(=O)COc3ccc(Cl)c(C)c3)C(=O)C21 (stereo unspecified)	-1%	-3	-19%	-68*	-12%	5
CCOc1ccc(-n2nc3ccc(NC(=O)Cc4ccccc4)cc3n2)cc1	-23%	-10	3.7µM*	x	3.7µM*	x
COc1cc(NC(=O)c2nc3ccccc3n(C)c2=O)cc(OC)c1OC	2%	23	-28%	x	u	x
CCCc1nc2ccc(C)cn2c1Cc1ccsc1	5%	2	13µM*	36	9.2µM*	-18
CC(=O)c1cccc(NC(=O)c2nc3ccccc3n(C)c2=O)c1	-1%	1	15µM*	x	10µM*	x
COc1nc(-c2ccccc2)ccc1-c1noc(-c2cccs2)n1	20µM*	2	1%	30	-16%	47
COc1ccc(C(=O)Nc2nccs2)cc1[N+](=O)[O-]	-1%	1	13%	-1	2%	1
O=C(c1cnc(N2CCOCC2)c2ccccc12)N1CCN(c2ccccc2F)CC1	-14%	7	u	x	u	x
